Source: PubChem
An excerpt weighted towards active compounds, which were near 3.1% of everything screened.
3CLpro inhibitor = SARS-CoV 3CLpro protease inhibition; recombinant SARS-CoV 3CLpro, quenched FRET peptide cleavage; 290,000 tested, 0.14% active; inhibition, % at 6 µM; AID 1706; in the data active means inhibition above about 12%
Mtb FBA inh = inhibits M. tuberculosis FBA enzyme; P9WQA3; 360,000 tested, 2.3% active; purified M. tuberculosis FBA, fluorescence read-out; AID 588726; inhibition, % at 1 µM; in the data active means inhibition above about 27%;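 further: 0% = vehicle and 100% = reference inhibitor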
Target sequence (P9WQA3 whole entry, looked up): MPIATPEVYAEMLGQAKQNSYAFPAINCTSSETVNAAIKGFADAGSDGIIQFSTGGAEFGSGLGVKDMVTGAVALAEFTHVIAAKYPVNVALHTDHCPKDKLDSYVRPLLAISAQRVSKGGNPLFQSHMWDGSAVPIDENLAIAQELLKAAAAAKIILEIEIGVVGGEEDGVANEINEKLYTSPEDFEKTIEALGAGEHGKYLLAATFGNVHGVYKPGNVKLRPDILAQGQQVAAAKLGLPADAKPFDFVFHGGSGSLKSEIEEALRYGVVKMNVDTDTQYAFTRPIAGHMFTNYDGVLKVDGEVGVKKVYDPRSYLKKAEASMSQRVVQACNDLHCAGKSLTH
GDH-TPI counter = inhibits GDH-TPI coupling enzymes, artifact for Mtb FBA screen; inhibition, % at 4.8 µM; GDH-TPI coupled enzyme counterscreen, NADH absorbance; AID 588335; 360,000 tested, 1.2% active; in the data active means inhibition above about 30%;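 further: 0% = DMSO wells and 100% = wells lacking the enzyme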
FadD28 binding = M. tuberculosis FadD28 bisubstrate binding inhibition. FadD28 bisubstrate probe binding, fluorescence polarization. inhibition, % at 12.5 µM. 360,000 tested, 0.22% active; in the data active means inhibition above about 8.5%, passing the limit was not always enough
Mtb BioA inh = inhibitors of Mycobacterium tuberculosis BioA enzyme | purified M. tuberculosis BioA enzyme, plate reader | inhibition, % at 9.99 µM | 360,000 tested, 0.096% active | AID 602481; in the data active means inhibition above about 40%
An asterisk follows results filed as active; . = no result shown; + = active, no number.

SMILES	3CLpro inhibitor	Mtb FBA inh	GDH-TPI counter	FadD28 binding	Mtb BioA inh
O=C(Nc1ccc(-c2nc3cc(Cl)ccc3c(=O)o2)cc1)c1ccco1	2	0	5	-14	1
O=C1OCCN1C(=O)[C@H]1[C@H](c2ccc(Cl)cc2)C(c2ccc(F)cc2)=NN1c1ccc(Br)cc1	.	55*	31*	-1	0
CCCCCCCCCCCCCCCC[n+]1cccc2ccccc21	7	0	-1	17*	.
CN1C(=O)c2cc(NC(=O)c3ccc(F)c(F)c3)ccc2OC[C@H]2O[C@@H](CC(=O)N[C@@H]3CCN(Cc4ccccc4)C3)CC[C@@H]21	.	.	.	.	0
Cc1ccsc1/C=N/Nc1nc2ccccc2s1	-2	0	20	4	.
C[C@H]1CN([C@@H](C)CO)C(=O)Cc2cc(NC(=O)Nc3ccc(C(F)(F)F)cc3)ccc2O[C@H]1CN(C)S(=O)(=O)c1cn(C)cn1	.	.	.	.	1
N#Cc1c(-c2cccc(Br)c2)cc(-c2cccnc2)nc1N	4	131*	16	0	-1
Cn1c(=O)c2cc(NC(=O)CCc3ccccc3)ccc2n1-c1ccccc1F	.	114*	13	-1	-1
CC1CCN(C2(O)C(=O)Nc3ccc([N+](=O)[O-])cc32)CC1 (configuration not stated)	-2	0	32*	-1	2
COc1ccc(N=CC2=C(O)CC(C)(C)CC2=O)cc1	0	0	42*	-3	0
O=C(NCc1ccco1)c1cccc(-c2cncc3nccn23)c1	.	123*	-2	-5	1
O=C(NN=C1CCCC1)c1sc2ccccc2c1Cl	6	-2	0	-5	.
NC(=O)N/N=C/c1sc(=O)n(-c2ccccc2)c1Cl	-6	1	14	0	.
COc1ccccc1OCCn1cc(/C=N/NC(=O)c2ccncc2)c2ccccc21	0	-1	54*	-2	1
Cc1cccc(NC(=O)CN2C(=O)S/C(=C\c3cccn3-c3cccc(C(=O)O)c3)C2=O)c1	-3	-1	6	62*	0
CCCCCc1nc2c(=O)n(C)c3ccccc3c2o1	-6	-5	3	-3	3
COc1ccc(/C=C(/NC(=O)c2ccccc2)C(=O)N/N=C/c2ccncc2)c(OC)c1	-1	2	29	-2	.
COc1ccc(/C=C(/NC(=O)c2ccccc2)c2nc3ccccc3[nH]2)cc1OC	1	0	42*	-4	0
Cc1nnc(N/N=C/c2ccc(O)c([N+](=O)[O-])c2)[nH]c1=O	-7	-3	47*	-2	-1
CC(C)(O)c1ccccc1CC[C@@H](SCC1(CC(=O)O)CC1)c1cccc(/C=C/c2ccc3ccc(Cl)cc3n2)c1	.	6	31*	-1	-8
O=C(O)CCC(=O)N1CCN(c2ccc(C(=O)c3ccc(F)cc3)cc2)CC1	0	-1	38*	-1	0
CC(=O)N(C)C[C@H]1[C@H](c2ccc(-c3cccc(C#N)c3)cc2)[C@@H](CO)N1C(C)=O	.	.	.	.	1
CC(C)NC(=O)Nc1ccc2c(c1)CC(=O)N([C@H](C)CO)C[C@@H](C)[C@@H](CN(C)Cc1ccc(C(F)(F)F)cc1)O2	.	.	.	.	2
CCCC#Cc1cnc2c(c1)C(=O)N([C@H](C)CO)C[C@@H](C)[C@@H](CN(C)C(=O)C1CCC1)O2	.	.	.	.	-4
C[C@@H]1CN([C@@H](C)CO)C(=O)c2cc(NC(=O)Nc3cccc4ccccc34)ccc2O[C@@H](C)CCCCO[C@@H]1CN(C)Cc1ccccc1	.	.	.	.	1
SMILES	3CLpro inhibitor	Mtb FBA inh	GDH-TPI counter	FadD28 binding	Mtb BioA inh
C[C@@H]1CN([C@@H](C)CO)C(=O)Cc2cc(NC(=O)C3CCCCC3)ccc2O[C@H]1CN(C)S(=O)(=O)c1cn(C)cn1	.	.	.	.	1
C[C@@H]1CN([C@@H](C)CO)C(=O)Cc2cc(NC(=O)Cn3cnnn3)ccc2O[C@H]1CN(C)CC1CCCCC1	.	.	.	.	2
N#Cc1nc(-c2ccccc2)oc1N1CCC(C(N)=O)CC1	-5	+	15	0	3
O=C(O)c1cccc2cccc(-c3c4ccc(=O)c(O)c-4oc4c(O)c(O)ccc34)c12	.	-2	9	44*	.
CCOC1=C/C(=C/c2c(N)n3nc(-c4ccccc4)sc3nc2=O)C=CC1=O	-2	0	21	16*	.
CCCCOC(=O)Nc1nnc(CCOCC)s1	-1	0	47*	-3	0
C[C@@H](NC(=O)C[C@@H]1C[C@H]2c3cc(NC(=O)C4CCOCC4)ccc3O[C@H]2[C@H](CO)O1)c1ccccc1	.	.	.	.	0
C[C@@H]1CN([C@@H](C)CO)C(=O)c2cc(NS(=O)(=O)c3ccc(Cl)cc3)ccc2O[C@@H](C)CCCCO[C@H]1CN(C)Cc1ccc(C(F)(F)F)cc1	.	.	.	.	-1
Cc1noc(C)c1S(=O)(=O)Nc1ccc2c(c1)CC(=O)N([C@@H](C)CO)C[C@@H](C)[C@H](CN(C)S(=O)(=O)c1c(C)noc1C)O2	.	.	.	.	-3
S=c1nc(-c2ccccc2)n(-c2ccccc2)[nH]1	4	5	-6	-5	0
C[C@@H]1CN([C@@H](C)CO)C(=O)c2cc(NS(=O)(=O)c3ccc(Cl)cc3)ccc2O[C@H]1CN(C)C(=O)Nc1ccc(F)cc1	.	.	.	.	0
C[C@H](CO)N1C[C@H](C)[C@H](CN(C)Cc2ccc3c(c2)OCO3)Oc2ccc(NS(=O)(=O)c3cn(C)cn3)cc2CC1=O	.	.	.	.	1
CCOC(=O)c1sc(=S)n(-c2ccccc2Cl)c1C	-5	3	39*	-2	1
O=c1[nH]c(/C=C/c2ccc3c(c2)OCO3)c([N+](=O)[O-])c(=O)[nH]1	2	.	.	.	.
N#Cc1cc2c(=O)n3ccccc3nc2n(Cc2ccco2)c1=NC(=O)c1ccco1	-5	168*	16	-1	.
O=C(C[C@@H]1C=C[C@H](NC(=O)C2CCC2)[C@@H](CO)O1)NCCCN1CCOCC1	.	.	.	.	2
Fc1ccc2[nH]c3c(N4CCN(c5ccccc5)CC4)ncnc3c2c1	3	4	-10	-2	.
Cn1cccc1/C=N/NC(=O)c1ccccn1	0	-1	31*	0	-1
O=C(Nc1ccccc1F)N[C@H]1CC[C@H](CCNS(=O)(=O)c2ccccc2)O[C@@H]1CO	.	.	.	.	-2
O=C(Nc1ccc(Br)cn1)c1coc(=O)c(Br)c1	2	19	6	-2	0
COc1cc(C=O)ccc1O	.	-1	58*	-1	-1
CC1(C)CC(=O)C2=C(C1)c1c(ccc3ccccc13)NC2c1ccc(C(=O)O)cc1 (configuration not stated)	1	+	6	-2	1
COCC(=O)Nc1ccc2c(c1)OC[C@@H](C)N(C(=O)c1ccccc1F)C[C@@H](C)[C@@H](OC)CN(C)C2=O	.	.	.	.	-2
CCn1c(O)c(N=NC(=O)CNC(=O)c2cccnc2)c2ccccc21	.	4	37*	1	3
Cc1ccc(NC(=O)CN(C)C(=O)C(c2ccccc2)c2ccccc2)cc1	.	0	9	-3	2
COc1cc2ccc(-c3ccc4ccccc4n3)cc2cc1OC	.	26	21	-1	.
CCn1c(C)nc2cc(C(=O)N/N=C/c3ccc(N4CCOCC4)cc3)ccc21	3	4	34*	-1	.
CO[C@@H]1CN(C)C(=O)c2cc(NS(=O)(=O)c3ccc(Oc4ccccc4)cc3)ccc2OC[C@H](C)NC[C@H]1C	.	.	.	.	1
CCOC(=O)N1CCN(C(=O)c2cc3c(s2)-c2ccccc2OC3)CC1	-2	147*	23	1	-2
C[C@@H]1CN([C@H](C)CO)S(=O)(=O)c2ccc(-c3ccc(F)cc3)cc2O[C@@H]1CN(C)C(=O)C1CCCCC1	.	.	.	.	-2
